From PubChem BioAssay (NCI)
Values joined by “and” are separate entries in the source; they are usually repeats but may differ in a detail not shown here. Equal values may be shown once. The panel holds about 79,000 compounds, 15% with a hit somewhere; the sample as a whole holds those more often. Active and inactive are the calls of the source. No stated cut-off is given here; in the data, active means growth inhibition above about 70%; inactive means the rest.

Columns and labels:
[1] = NCI Yeast Anticancer Drug Screen. Data for the wt2 strain (AID 169);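 further: 0% = growth of vehicle-treated yeast cultures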; conditions: S. cerevisiae wt2 strain growth inhibition, active compounds read high
Summary of the method: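 Genetically defined yeast strains from a DNA-repair/cell-cycle panel were used. Compound-exposed yeast growth was measured, and the inhibition was calculated relative to vehicle treatment.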

[2] = NCI Yeast Anticancer Drug Screen. Data for the mlh1 strain (AID 171);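 further: 0% = growth of vehicle-treated control cultures of the same strain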; conditions: S. cerevisiae mlh1 strain growth inhibition, active compounds read high
Summary of the method: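 Here the genetically defined yeast mutant is grown with each compound, and the extent to which its growth falls below that of vehicle-exposed cells is reported.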

[3] = NCI Yeast Anticancer Drug Screen. Data for the mlh1 rad18 strain (AID 175); conditions: S. cerevisiae mlh1 rad18 strain growth inhibition, active compounds read high
Summary of the method: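 In this whole-cell yeast screen, a strain with altered DNA damage repair is challenged with compound, and its growth is measured against matched vehicle-treated controls.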

[4] = NCI Yeast Anticancer Drug Screen. Data for the rad18 strain (AID 177); conditions: S. cerevisiae rad18 mutant growth inhibition, active compounds read high
Summary of the method: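 Screen uses a yeast strain with a defined lesion in DNA damage repair; compound effect is read as loss of growth compared to untreated vehicle cultures.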

[5] = NCI Yeast Anticancer Drug Screen. Data for the rad52 strain (AID 147);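 further: 0% = growth of vehicle-treated control cultures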; conditions: S. cerevisiae rad52 mutant growth inhibition, active compounds read high
Summary of the method: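 Measured: yeast growth inhibition. System: strain with a defined DNA damage repair alteration. Reference: vehicle-treated control cultures.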

[6] = NCI Yeast Anticancer Drug Screen. Data for the wt1 strain (AID 149);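 further: 0% = growth of vehicle-treated wt1 cultures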; conditions: S. cerevisiae wt1 strain (SPY 50644) growth inhibition, active compounds read high
Summary of the method: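 wt1 strain grown with compound or vehicle; inhibition taken from the growth difference.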

[7] = NCI Yeast Anticancer Drug Screen. Data for the rad50EPP+ strain (AID 151);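 further: 0% = growth of vehicle-treated control cultures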; conditions: S. cerevisiae rad50 mutant strain, active compounds read high
Summary of the method: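 One strain with a rad50 alteration (rad50EPP+) was compound-treated, its growth then compared to that of vehicle controls.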

[8] = NCI Yeast Anticancer Drug Screen. Data for the mgt1 strain (AID 153); conditions: S. cerevisiae mgt1 mutant growth inhibition, active compounds read high
Summary of the method: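 After exposure of the mgt1 yeast mutant to compound, growth was measured and reported as inhibition compared with vehicle controls.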

[9] = NCI Yeast Anticancer Drug Screen. Data for the rad50 strain (AID 155);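 further: 0% = growth of vehicle-only cultures of the same strain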; conditions: S. cerevisiae rad50 strain growth inhibition, active compounds read high
Summary of the method: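 DNA repair mutant yeast, compound exposure, growth read-out; inhibition is taken relative to vehicle.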

[10] = NCI Yeast Anticancer Drug Screen. Data for the mec2-1 strain (AID 157); conditions: S. cerevisiae mec2-1 strain, active compounds read high
Summary of the method: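 Test agents were screened against the mec2-1 yeast strain, with defined DNA repair or cell cycle alteration. Growth was scored as inhibition against vehicle-only controls.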

[11] = NCI Yeast Anticancer Drug Screen. Data for the rad14 strain (AID 159);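 further: 0% = growth of vehicle-treated control cultures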; conditions: S. cerevisiae rad14 strain growth inhibition, active compounds read high
Summary of the method: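 DNA repair-defective yeast, compound-exposed; % growth inhibition derived by comparison with vehicle-treated controls.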

[12] = NCI Yeast Anticancer Drug Screen. Data for the sgs1 mgt1 strain (AID 161);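 further: 0% = growth of cultures given vehicle only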; conditions: S. cerevisiae sgs1 mgt1 strain, active compounds read high
Summary of the method: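 Test agents were incubated with a DNA-repair-mutant yeast strain. Growth was then read and compared against vehicle-treated controls.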

[13] = NCI Yeast Anticancer Drug Screen. Data for the CLN2oe strain (AID 163);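 further: 0% = growth of vehicle-only control cultures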; conditions: S. cerevisiae CLN2oe strain, active compounds read high
Summary of the method: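 Here, growth inhibition in a cell-cycle-altered yeast strain after compound exposure was quantified against vehicle control growth.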

[14] = NCI Yeast Anticancer Drug Screen. Data for the cln2 rad14 strain (AID 165);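 further: 0% = growth equal to vehicle treated cultures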; conditions: S. cerevisiae cln2 rad14 strain, active compounds read high
Summary of the method: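 Growth of compound-exposed yeast (cln2 rad14 genotype) measured and expressed as inhibition relative to vehicle.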

[15] = NCI Yeast Anticancer Drug Screen. Data for the bub3 strain (AID 167); conditions: S. cerevisiae bub3 mutant strain, active compounds read high
Summary of the method: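 In this screen, a yeast mutant lacking normal mitotic checkpoint function is challenged with compound. Relative growth versus vehicle gives the inhibition value.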

[16] = NCI Yeast Anticancer Drug Screen. Data for the sgs1 strain (AID 173);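 further: 0% = growth of vehicle-only control cultures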; conditions: S. cerevisiae sgs1 mutant, active compounds read high
Summary of the method: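 Relative growth inhibition, referenced to vehicle, was determined in a yeast strain with a defined alteration affecting DNA damage repair or cell cycle control after compound exposure.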

[17] = at 5.0 µM (retest, dose inferred, filed as 0.5)
[18] = at 50.0 µM (retest, dose inferred, filed as 5.0)

Measured: growth inhibition

c1ccc2[nH]c(-c3cscn3)nc2c1
inactive: [1]; at 1.2 µM -3% | [1]; at 3.7 µM -3% | [1]; at 11.0 µM -6% | [1]; at 33.0 µM -5% | [1]; at 100.0 µM 0% | [2]; at 1.2 µM -2% | [2]; at 3.7 µM -2% | [2]; at 11.0 µM -7% | [2]; at 33.0 µM -3% | [2]; at 100.0 µM 11% | [3]; [17] 14% | [3]; [18] 1% | [3]; at 50.0 µM -37% and 39.7% | [4]; at 1.2 µM -1% | [4]; at 3.7 µM -3% | [4]; at 11.0 µM -2% | [4]; at 33.0 µM 3% | [4]; at 100.0 µM 18%

COc1cc(/C=C2\NC(=O)N(/C=C3\C(=O)Oc4ccccc4C3=O)C2=O)ccc1O
inactive: [5]; at 1.2 µM -3% | [5]; at 3.7 µM 1% | [5]; at 11.0 µM 16% | [6]; at 1.2 µM 2% | [6]; at 3.7 µM 3% | [6]; at 11.0 µM 3% | [6]; at 33.0 µM 63% | [7]; at 1.2 µM -1% | [7]; at 3.7 µM -1% | [7]; at 11.0 µM 1% | [7]; at 33.0 µM 4% | [7]; at 100.0 µM 3% | [8]; at 1.2 µM -3% | [8]; at 3.7 µM -3% | [8]; at 11.0 µM 4% | [8]; at 33.0 µM 62% | [9]; at 1.2 µM -6% | [9]; at 3.7 µM -17% | [9]; [17] -1% | [9]; at 11.0 µM -9% | [10]; at 1.2 µM -1% | [10]; at 3.7 µM -3% | [10]; [17] -4% | [10]; at 11.0 µM 5% | [10]; at 33.0 µM 68% | [11]; at 1.2 µM -2% | [11]; at 3.7 µM -2% | [11]; at 11.0 µM 3% | [11]; at 33.0 µM 64% | [12]; [17] -11% | [13]; at 1.2 µM 0% | [13]; at 3.7 µM 1% | [13]; at 11.0 µM 15% | [14]; [17] 38% | [15]; at 1.2 µM -3% | [15]; at 3.7 µM -2% | [15]; [17] -16% | [15]; at 11.0 µM 1% | [15]; at 33.0 µM 69% | [1]; at 1.2 µM -1% | [1]; at 3.7 µM 0% | [1]; at 11.0 µM 7% | [2]; at 1.2 µM -1% | [2]; at 3.7 µM 0% | [2]; at 11.0 µM 6% | [16]; at 1.2 µM -1% | [16]; at 3.7 µM -1% | [16]; at 11.0 µM 14% | [3]; [17] 4% | [4]; at 1.2 µM -1% | [4]; at 3.7 µM -3% | [4]; at 11.0 µM -1%
active: [5]; at 33.0 µM 79% | [5]; at 100.0 µM 96% | [6]; at 100.0 µM 95% | [8]; at 100.0 µM 94% | [9]; at 33.0 µM 75% | [9]; [18] 95% | [9]; at 50.0 µM 88.4% | [9]; at 100.0 µM 95% | [10]; [18] 97% | [10]; at 50.0 µM 77.5% | [10]; at 100.0 µM 96% | [11]; at 100.0 µM 93% | [12]; [18] 92% | [12]; at 50.0 µM 93.9% | [13]; at 33.0 µM 86% | [13]; at 100.0 µM 96% | [14]; [18] 94% | [14]; at 50.0 µM 90% | [15]; [18] 90% | [15]; at 50.0 µM 90.8% | [15]; at 100.0 µM 93% | [1]; at 33.0 µM 87% | [1]; at 100.0 µM 98% | [2]; at 33.0 µM 82% | [2]; at 100.0 µM 96% | [16]; at 33.0 µM 89% | [16]; at 100.0 µM 97% | [3]; [18] 95% | [3]; at 50.0 µM 89.5% | [4]; at 33.0 µM 77% | [4]; at 100.0 µM 94%

CCc1ccc2c(c1)N(CC(C)CN(C)C)c1ccccc1S2 (centres undefined)
inactive: [5]; at 1.2 µM -5% | [5]; at 3.7 µM -8% | [5]; at 11.0 µM -9% | [5]; at 33.0 µM -1% | [5]; at 100.0 µM 69% | [6]; at 1.2 µM -2% | [6]; at 3.7 µM -4% | [6]; at 11.0 µM -6% | [6]; at 33.0 µM -5% | [6]; at 100.0 µM 32% | [7]; at 1.2 µM -12% | [7]; at 3.7 µM -15% | [7]; at 11.0 µM -23% | [7]; at 33.0 µM -31% | [8]; at 1.2 µM -3% | [8]; at 3.7 µM -4% | [8]; at 11.0 µM -6% | [8]; at 33.0 µM 0% | [9]; at 1.2 µM -4% | [9]; at 3.7 µM -9% | [9]; [17] 2% | [9]; at 11.0 µM -1% | [9]; at 33.0 µM 4% | [9]; [18] 37% | [9]; at 50.0 µM 52.1% | [10]; at 1.2 µM -6% | [10]; at 3.7 µM -8% | [10]; [17] -7% | [10]; at 11.0 µM -12% | [10]; at 33.0 µM -4% | [10]; [18] -27% | [10]; at 50.0 µM -12.1% | [10]; at 100.0 µM 58% | [11]; at 1.2 µM -2% | [11]; at 3.7 µM -4% | [11]; at 11.0 µM -1% | [11]; at 33.0 µM 23% | [12]; [17] -12% | [12]; [18] 23% | [12]; at 50.0 µM 24.3% | [13]; at 1.2 µM -9% | [13]; at 3.7 µM -4% | [13]; at 11.0 µM -10% | [13]; at 33.0 µM 3% | [13]; at 100.0 µM 58% | [14]; [17] -24% | [14]; [18] 21% | [14]; at 50.0 µM 65% | [15]; at 1.2 µM -3% | [15]; at 3.7 µM 3% | [15]; [17] 2% | [15]; at 11.0 µM 18% | [15]; at 33.0 µM 48% | [15]; [18] 32% | [1]; at 1.2 µM -4% | [1]; at 3.7 µM -4% | [1]; at 11.0 µM -6% | [1]; at 33.0 µM 3% | [2]; at 1.2 µM -2% | [2]; at 3.7 µM -3% | [2]; at 11.0 µM -5% | [2]; at 33.0 µM -23% | [2]; at 100.0 µM 62% | [16]; at 1.2 µM -4% | [16]; at 3.7 µM -5% | [16]; at 11.0 µM -4% | [16]; at 33.0 µM 16% | [3]; [17] -9% | [3]; [18] 63% | [4]; at 1.2 µM -12% | [4]; at 3.7 µM -10% | [4]; at 11.0 µM -8% | [4]; at 33.0 µM 2%
active: [7]; at 100.0 µM 87% | [8]; at 100.0 µM 76% | [9]; at 100.0 µM 82% | [11]; at 100.0 µM 96% | [15]; at 50.0 µM 74% | [15]; at 100.0 µM 74% | [1]; at 100.0 µM 78% | [16]; at 100.0 µM 93% | [3]; at 50.0 µM 83.5% | [4]; at 100.0 µM 85%
